HT1080-NT tox = qHTS for induction of synthetic lethality in tumor cells producing 2HG: qHTS for the HT-1080-NT fibrosarcoma cell line; HT-1080-NT fibrosarcoma viability, CellTiter-Glo ATP luminescence, 48 h; Potency, µM (titrated, usually from 46.1 µM), hits mostly cytotoxic; 360,000 compounds, 1.6% hits;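 further: NT is the 2HG producing partner of a matched IDH1 knockdown line; nearly all actives have a fitted effect of over 55% in size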
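Viability of the 2HG-overproducing fibrosarcoma line after 48 hours of compound exposure at 37 degrees C was determined by luminescence with CellTiter-Glo, and concentration-effect curves were then fitted and categorized.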
KB-3-1 tox = qHTS assay for MDR1-selective chemotherapeutics: Primary screen using the parental adenocarcinoma cell KB-3-1 | Potency, µM (series often up to 46.1 µM), most hits filed as cytotoxic | 400,000 compounds, 1.4% hits | AID 1347075, 2019 | KB-3-1 viability, CellTiter-Glo ATP luminescence, 72 h; further: nearly all actives have a fitted effect of over 60% in size
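Using CellTiter-Glo luminescence, growth of non-resistant KB-3-1 adenocarcinoma cells is assessed 72 h after pin-tool compound addition at 37 °C. Normalized responses across the concentration series yield fitted curves.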
KB-V1 MDR tox = qHTS assay for MDR1-selective chemotherapeutics: Primary screen using the drug-selected MDR subline cells KB-V1 | KB-V1 MDR cells viability, CellTiter-Glo, 72 h | Potency, µM (top dose mostly 46.1 µM), hits mostly cytotoxic | 400,000 compounds, 3.4% hits; further: nearly all actives have a fitted effect of over 60% in size
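Cytotoxicity via CellTiter-Glo luminescence after 72 h compound exposure at 37 degrees C. Cells: drug-selected KB-V1 line, DMEM phenol-red free plus 10% FBS. Compounds tested at multiple concentrations; normalized data fitted to concentration-effect curves.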
HT1080 IDH1KD tx = qHTS for induction of synthetic lethality in tumor cells producing 2HG: qHTS for the HT-1080-IDH1KD cell line; Potency, µM (series often up to 46.1 µM), usual class: cytotoxic; HT-1080 IDH1 knockdown viability, ATP luminescence, 48 h; 360,000 compounds, 2% hits
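Knockdown cells (IDH1KD HT-1080) received compounds 2 h after plating at 750 cells/well and were kept 48 h at 37 °C in 5% FBS RPMI. A CellTiter-Glo luminescence read gave % activity for curve fitting.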
DT40 TDP1 no CPT = qHTS for Inhibitors of human tyrosyl-DNA phosphodiesterase 1 (TDP1): qHTS in cells in absence of CPT. Potency, µM (top dose mostly 46.2 µM), most hits filed as inhibitors. AID 686978, 2013. 420,000 compounds, 15% hits. DT40 Tdp1-/- hTDP1 cells, no CPT, ATP luminescence, 48 h; further: nearly all actives have a fitted effect of over 55% in size
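Stably hTDP1-transfected Tdp1-null chicken DT40 cells were treated with library compounds minus camptothecin and grown for at least 48 hr at 37 °C, after which cellular ATP was quantified by luminescence.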
DT40 TDP1 CPT = qHTS for Inhibitors of human tyrosyl-DNA phosphodiesterase 1 (TDP1): qHTS in cells in presence of CPT. AID 686979, 2013. Potency, µM (highest dose often 46.2 µM), hits mostly inhibitors. 420,000 compounds, 12% hits. chicken DT40 Tdp1-/-;hTDP1 cells + 20 nM CPT, ATP luminescence, 48 h; further: nearly all actives have a fitted effect of over 55% in size
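Cell growth measured by CellTiter-Glo luminescence after a minimum 48 h, 37 C compound exposure with 20 nM CPT in Tdp1-knockout DT40 cells stably expressing hTDP1, seeded 400/well; qHTS titration format.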
Of the large screens only hits and unclear results are named; the others gave an inactive call. Only some compounds are listed: those with a hit (about 19% of all), similar ones and a draw of the others. The call rests on the fitted dose curve; in most records, active means well fitted curve in the direction sought with a large enough effect; inconclusive means small, poorly fitted or top-dose-only effect, or another doubt; inactive means no such curve, though single readings can be large; an effect the other way counts as inactive or inconclusive.

CCOc1ccc(S(=O)(=O)Nc2ccc3c(c2)c(C(C)=O)c(C)n3S(=O)(=O)c2ccc(OCC)cc2)cc1	DT40 TDP1 no CPT 5.2µM, DT40 TDP1 CPT 21µM (no result: HT1080-NT tox, KB-3-1 tox, KB-V1 MDR tox, HT1080 IDH1KD tx)
COc1ccc(Br)cc1CNC(=O)CCSCc1ccc(C)cc1	DT40 TDP1 no CPT inconclusive (no result: HT1080-NT tox, KB-3-1 tox, KB-V1 MDR tox, HT1080 IDH1KD tx)
O=C(CCNc1cccc(Cl)c1)c1cccs1	KB-3-1 tox inconclusive, HT1080 IDH1KD tx inconclusive, DT40 TDP1 no CPT 15µM, DT40 TDP1 CPT 10µM
NC(=O)c1ccsc1NC(=O)COC(=O)Cc1ccccc1[N+](=O)[O-]	DT40 TDP1 no CPT 21µM, DT40 TDP1 CPT 23µM
Cc1cc(C(=O)CN2C(=O)c3ccccc3C2=O)c(C)n1Cc1cccs1	KB-V1 MDR tox inconclusive, DT40 TDP1 no CPT inconclusive, DT40 TDP1 CPT inconclusive
CCC(Oc1ccccc1OC)C(=O)Nc1ccc2c(c1)OCO2 (configuration not stated)	KB-3-1 tox inconclusive
Cc1cc(-c2ccc(S(=O)(=O)N3CCCCC3)s2)on1	DT40 TDP1 no CPT inconclusive
N#Cc1c(-n2ncnc2-c2ccc(Br)cc2)sc2c1CCCCC2	DT40 TDP1 no CPT inconclusive, DT40 TDP1 CPT inconclusive (no result: HT1080-NT tox, HT1080 IDH1KD tx)
Clc1ccc(-c2nc3ccccc3[nH]2)cn1	none
CC(=O)Nc1cc(-c2cccc(C(=O)NCCO)c2)cn2c(-c3ccc(F)c(Cl)c3)cnc12	DT40 TDP1 no CPT 23µM, DT40 TDP1 CPT 29µM
COc1ccc(NC(=O)CN2CCN(CC(=O)Nc3ccc(F)cc3F)CC2)cc1	DT40 TDP1 no CPT inconclusive
COc1ccc(OC)c(Nc2ncnc3c2nc2n3CCCC2)c1	DT40 TDP1 no CPT inconclusive, DT40 TDP1 CPT 9.2µM (no result: HT1080-NT tox, KB-3-1 tox, KB-V1 MDR tox, HT1080 IDH1KD tx)
COc1ccc(NC(=O)CSc2nnc(NC(=O)c3ccco3)s2)cc1	none
Cc1cccc(NC(=O)CSc2nnc(NC(=O)C3CC3)s2)c1C	none
NC(=O)c1ccsc1NC(=O)COC(=O)Cc1c[nH]c2ccccc12	DT40 TDP1 no CPT 16µM, DT40 TDP1 CPT inconclusive
FC(F)(F)c1ccc(CN2C[C@@H]3C(c4ccc(Cl)nc4)C4(c5cccnc5)CC3(C4)[C@H]2c2ccccc2)cc1 (some centres not stated)	HT1080-NT tox inconclusive, KB-3-1 tox 15µM, KB-V1 MDR tox inconclusive, HT1080 IDH1KD tx inconclusive, DT40 TDP1 no CPT 16µM, DT40 TDP1 CPT inconclusive
COC(=O)c1cc(OC)c(OC)cc1NC(=O)c1ccc2c(c1)CCN2S(C)(=O)=O	none (no result: HT1080-NT tox, HT1080 IDH1KD tx)
Cc1cc(C(=O)C(=O)N(C)C)c(C)n1-c1ccc(Cl)c(Cl)c1	KB-V1 MDR tox inconclusive, DT40 TDP1 no CPT 21µM, DT40 TDP1 CPT inconclusive
CC1CCc2c(sc3ncnc(SC(C)C(=O)NCC4CCCO4)c23)C1 (configuration not stated)	HT1080-NT tox inconclusive, KB-3-1 tox inconclusive, KB-V1 MDR tox inconclusive, HT1080 IDH1KD tx inconclusive, DT40 TDP1 no CPT 20.6µM, DT40 TDP1 CPT 25.9µM
O=c1[nH]cc(C#Cc2ccccc2)c2ncncc12	none (no result: KB-3-1 tox, KB-V1 MDR tox)
O=Cc1cn(CC(O)Cn2cc(C=O)c3ccccc32)c2ccccc12	none
CCCCC(=O)Nc1ccc(NC(=O)c2ccccc2[N+](=O)[O-])cc1OC	KB-3-1 tox inconclusive
O=C(Nc1ccc(-c2cscn2)cc1)C1CCCN(Cc2ccccc2)C1 (configuration not stated)	HT1080-NT tox inconclusive, KB-3-1 tox inconclusive, HT1080 IDH1KD tx inconclusive, DT40 TDP1 no CPT inconclusive, DT40 TDP1 CPT inconclusive
Cc1ccc(NC(=O)c2n[nH]c(=O)c3ccccc23)cc1S(=O)(=O)N1CCOCC1	DT40 TDP1 no CPT inconclusive, DT40 TDP1 CPT inconclusive
Cc1onc(-c2ccccc2)c1C(=O)NC(=S)NNC(=O)c1cc(-c2ccc(F)cc2)n[nH]1	HT1080-NT tox inconclusive, KB-3-1 tox inconclusive, KB-V1 MDR tox inconclusive, HT1080 IDH1KD tx inconclusive, DT40 TDP1 no CPT 20.6µM, DT40 TDP1 CPT inconclusive
Cc1ccc(Oc2ccc(S(=O)(=O)NCC(C)(C)N3CCOCC3)cc2)cc1	KB-3-1 tox inconclusive, KB-V1 MDR tox 11.6µM
CCc1ccc(N2C(=O)c3sc4nnc(-c5ccccc5)c(=O)n4c3C2=O)cc1	DT40 TDP1 no CPT 13µM, DT40 TDP1 CPT 12µM
O=C(NC(Cc1ccccc1)c1nc2ccccc2[nH]1)c1cccc([N+](=O)[O-])c1 (configuration not stated)	KB-V1 MDR tox inconclusive, DT40 TDP1 no CPT inconclusive, DT40 TDP1 CPT 20.6µM
CCc1ccc(NC(=O)C2CCCN(S(=O)(=O)c3ccc(F)cc3)C2)cc1 (configuration not stated)	DT40 TDP1 no CPT 7.3µM, DT40 TDP1 CPT 8.2µM (no result: HT1080-NT tox, HT1080 IDH1KD tx)
CC(C)COC(=O)Nc1nnc(Cc2ccccc2)s1	HT1080-NT tox inconclusive, HT1080 IDH1KD tx inconclusive, DT40 TDP1 no CPT 9.2µM, DT40 TDP1 CPT inconclusive
O=C(NC(=S)NCCN1CCOCC1)c1ccc(Cl)cc1	none
CCOc1ccc(N2CC(C(=O)Nc3ccc(S(=O)(=O)NCC4CCCO4)cc3)CC2=O)cc1 (configuration not stated)	none
Cc1cc(C)c(NC(=O)c2nc3ccccc3nc2N2CCCCC2)c(C)c1	DT40 TDP1 no CPT 26µM, DT40 TDP1 CPT inconclusive (no result: HT1080-NT tox, HT1080 IDH1KD tx)
COc1ccc(-c2cc(C(F)(F)F)n3nc(C(=O)Nc4cccc(Cl)c4Cl)cc3n2)cc1OC	none (no result: HT1080-NT tox, HT1080 IDH1KD tx)
